# Source: PubChem BioAssay (National Center for Advancing Translational Sciences (NCATS))
# CRE Fsk mod – Cell signaling CRE-BLA (Fsk stim); CHO CRE-bla reporter (cAMP response element driving beta-lactamase), forskolin EC10, beta-lactamase ratio; Potency, µM (series often up to 38.2 µM), without a hit: at the highest dose activity change, negative = inhibition, actives largely listed as activators; 71,000 tested, 2.5% active; active = well fitted activation curve with a large enough effect in the signal ratio, with a control signal flat, not every such curve was filed as active; inconclusive = small, poorly fitted or top-dose-only effect, or effect the other way, or a change in a side signal; the % refers to the signal ratio; also: % of control where 0% means no effect
#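 Beta-lactamase reporter under a cAMP responsive element in CHO cells; compounds tested in titration series against EC10 NKH 477, 3 h at 37 °C. Read-out: CCF4 FRET ratio 460nm/530nm (excitation 405nm) giving %Activity, fitted to AC50.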
# Peg3 imprint – qHTS Assay for Compounds that Induce Erasure of Genomic Imprints. mouse ES Peg3-LacZ reporter, beta-gal luminescence, 40 h. Potency, µM (series often up to 60.7 µM), inactives show at the highest dose activity change, positive = activation, actives largely listed as activators. AID 1948, 2009. 110,000 tested, 0.02% active
#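 Each well holds 300 Peg3LacZ-Neo (maternal) female ES cells incubated 40 h at 37C, 5% CO2. LacZ is measured by BetaGlo luminescence, with AC50 and maximum efficacy derived from dose-response curves.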
# p53ts 32C kill – qHTS Screen for Compounds that Selectively Target Cancer Cells with p53 Mutations: Cytotoxicity of p53ts Cells at the Permissive Temperature; H1299-p53A138V at 32C, ATP luminescence viability, 24 h; Potency, µM (titrated, usually from 46.1 µM), for the others: at the top dose activity change, negative = cytotoxicity, actives largely listed as cytotoxic; 130,000 tested, 0.93% active; AID 924, 2007;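 also: 0% = DMSO and -100% = full killing by reference compound; nearly all actives have a fitted effect of over 55% in size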
#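 H1299-p53 A138V cells (temperature-sensitive p53) exposed 24 h to up to 46 uM compound at 32C, where p53 is wild-type in conformation. Viability read as ATP luminescence and normalised to DMSO and 100 uM tamoxifen. AC50 fitted with the Hill equation.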
# p53ts 39C tox – qHTS Screen for Compounds that Selectively Target Cancer Cells with p53 Mutations: Cytotoxicity of p53ts Cells at the Nonpermissive Temperature; H1299-p53A138V viability at 39C, ATP luminescence, 24 h; Potency, µM (top dose mostly 46.1 µM), inactives show top-dose activity change, negative = cell killing, most hits filed as cytotoxic; 130,000 tested, 1.5% active; AID 902, 2007; also: % is scaled to controls: 0 for no effect and ±100 for the full control effect; nearly all actives have a fitted effect of over 55% in size
# IkB sig inh – IkB Signaling | 110,000 tested, 0.04% active | AID 445, 2006 | ABC-DLBCL IkBa-CBG/CBR dual luciferase ratio, 4 h; response scale: scaled: untreated 0%, proteasome inhibitor 100% | Potency, µM (series often up to 57.1 µM), for inactives: at the highest dose IkBa stabilization activation; active = well fitted curve in the direction sought with a large enough effect in the signal ratio, not every such curve was filed as active; inconclusive = small, poorly fitted or top-dose-only effect, or a change in a side signal; the % refers to the signal ratio;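 also: the direction sought is a rising ratio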
#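 Curves were fitted separately to fusion (green), unfused (red) and ratio luminescence, then classed by r2, magnitude and activity. Cells: OCI-Ly3, 4 h compound plus doxycycline at 37C; 10 uM MG-132 defined full response.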
# * marks the source's active call; other numbers are inactive results; ? = inconclusive; . = no result given; [ ] = dose if it differs, or a comment. Compounds with a hit are over-represented: about 3% of the library has one in this group of screens. Unless noted, calls follow the shape of the dose curve; as a rule, active = well fitted curve in the direction sought with a large enough effect; inconclusive = small, poorly fitted or top-dose-only effect, or another doubt; inactive = no such curve, though single readings can be large; an effect the other way counts as inactive or inconclusive. Potency is read from the fitted curve at half-maximal effect.
SMILES,CRE Fsk mod,Peg3 imprint,p53ts 32C kill,p53ts 39C tox,IkB sig inh
C[C@@]12C[C@H](O)C3[C@H](CCC4=CC(=O)CC[C@]43C)[C@H]1CC[C@@H]2c1csc(-c2ccccc2)n1 (some centres undefined),.,-1%[10.9 µM],.,.,.
CCC(C)Nc1ncnc2c1cnn2-c1ccc(F)cc1 (centres undefined),.,-9%[10.9 µM],?,7.9µM*,?
CCOc1ccc(NC(=O)C2CCCN(c3nn4cc(-c5ccc(OC)cc5)nc4s3)C2)cc1 (centres undefined),.,.,-19%,.,.
O=C1C=C(NCCO)C(=O)c2cnccc21,?,-72%,3.2µM*,4µM*,.
O=C(Nc1ccc2c(c1)nc1n2CCSC1)c1ccccc1,10%,-74%,3.2µM*,6.3µM*,?
CCc1ccc(C(=O)CC2(O)C(=O)N(Cc3ccc(C)cc3)c3ccccc32)cc1 (centres undefined),.,-20%[10.9 µM],-3%,?,?
COc1ccc(NCc2cc3cc4c(cc3n(CC(=O)Nc3ccccc3)c2=O)OCO4)cc1,.,-5%[10.9 µM],1%,9%,?
CCc1ccc(NC(=O)CSC2=Nc3ccccc3C3=NC(CCC(=O)NCCc4ccccc4)C(=O)N23)cc1 (centres undefined),.,-5%[10.9 µM],7%,2%,?
O=c1c2[nH]c3ccc(Br)cc3c2ncn1CCCn1ccnc1,10µM*,-16%,-28%,8%,-1%
CCNc1nc(C)c2cc(Br)c(=O)n(CC)c2n1,1µM*,3%,-12%,14%,-6%
Cc1cc(C)c2c(=O)[nH]c(SCC(=O)N3CCCCC3)nc2n1,2.5µM*,-4%,2%,12%,2%
CCOC(=O)c1cnc(-n2cc(C)cn2)nc1NCc1ccc2c(c1)OCO2,2.5µM*,-3%,5%,-3%,1%
Cc1c(CC(=O)NCCc2ccccc2)c(=O)oc2c(C)c3occ(C(C)(C)C)c3cc12,.,-12%[10.9 µM],-7%,-11%,2%
COc1cc(NC(=O)CN(C)S(=O)(=O)c2ccc3[nH]c4c(c3c2)CCCC4)cc(OC)c1OC,.,.,-11%,.,.
Fc1ccc(-c2nc3n(n2)Cc2ccccc2-3)cc1,?,-94%,16µM*,?,12%
CN(C(=O)c1cc2c(=O)n3ccccc3nc2n1C)c1ccccc1,.,-15%[10.9 µM],-1%,33%,?
CCOc1cccc(-c2nc3ccccc3c(=O)o2)c1,.,-29%[10.9 µM],10µM*,10µM*,?
COc1ccccc1OCC(=O)N(Cc1ccc(N(C)C)cc1)CC1CCCO1 (centres undefined),.,-7%[10.9 µM],-2%,-10%,?
Cc1cccc(-c2nc(CCNC(=O)c3ccccc3Br)cs2)c1,.,13%[10.9 µM],2%,?,0%
COc1ccc2ncc3c(-c4ccc(C)c(C)c4)nn(CC(=O)Nc4ccccc4)c3c2c1,.,-12%[10.9 µM],?,?,1%
Cc1ccc(Cl)cc1N1CCN(C(=O)c2ccc(C)c(-n3c(C)nc4cccnc43)c2)CC1,.,-7%[10.9 µM],-15%,10%,?
Cc1ccc(-c2nnc(SCc3ccccc3F)o2)cc1,10%,-6%,?,?,6%
COc1cc(OC)c(NS(=O)(=O)c2c(C)nc3sc(C)cn3c2=O)cc1Cl,.,-21%[10.9 µM],-7%,-27%,?
Cc1nn(-c2nc(-c3ccc(F)cc3)cc(C(F)(F)F)n2)c(C)c1Cl,.,-2%[10.9 µM],9%,-2%,37%
COc1ccc(N2CCN(c3nc(NCCc4ccc(OC)c(OC)c4)nc(OC)n3)CC2)cc1,3.2µM*,-11%,?,-10%,?
SMILES,CRE Fsk mod,Peg3 imprint,p53ts 32C kill,p53ts 39C tox,IkB sig inh
CN(C)c1ccc(-c2cc(-n3ccnc3)ncn2)cc1,10µM*,-26%,?,?,0%[11.4 µM]
Cc1cccc(-c2nc(SCc3cc(=O)c4c(C)cc(C)cc4[nH]3)n[nH]2)c1,.,13%[10.9 µM],?,20µM*,0%
CCNC(=O)[C@@H]1O[C@@H](n2cnc3c(NCc4ccccc4)ncnc32)[C@@H](O)[C@H]1O,1%,.,.,.,?
CN(C)c1nc(N)nc(CSc2nc3cc(Cl)ccc3o2)n1,2.5µM*,-20%,-9%,10%,-2%
COC(=O)c1ccc(NC(=O)CN(C2CCCCC2)S(C)(=O)=O)cc1,25%,-14%,4%,5%,-1%
COc1ccc(OC)c(-c2nnc(NC(=O)C(C)Sc3nncn3C)s2)c1 (centres undefined),13µM*,-6%,-3%,-13%,-3%
CCN(CC)c1ccc(NS(=O)(=O)c2ccc3c(c2)CCCN3C(C)=O)c(C)c1,.,23%[10.9 µM],13%,-18%,?
CCCn1cnc2c(SCc3ccc(Cl)cc3)nc(N)nc21,3.2µM*,-8%[10.9 µM],-2%[9.22 µM],0%[9.22 µM],-1%[11.4 µM]
CCc1c(C)nc2cc(-c3cc(OC)cc(OC)c3)nn2c1N1CCCC1,2.5µM*,-13%,26%,-23%,?
CSc1cccc(-n2nnc(-c3nsc(NC(=O)c4cccs4)n3)c2C)c1,.,-36%[10.9 µM],1%,13µM*,-3%
CCNc1ncc2nc(-c3ccc(OC)cc3)c(=O)n(C[C@H]3CCCO3)c2n1,?,?,3%,-5%,-9%[11.4 µM]
Cc1ccc(Cn2c(CO)cnc2SCC(=O)Nc2ccc(C)c(Cl)c2)cc1,.,-11%[10.9 µM],-2%,13µM*,?
Cc1ccc2c(CSc3nc4ccccc4c(=O)n3CCCO)cc(=O)oc2c1,2µM*,-8%,-6%,-20%,0%
CCCCN(CC)CCNC(=O)c1cc2c(-c3ccc(Cl)cc3)nn(C)c2s1,.,-5%[10.9 µM],1%,16µM*,?
c1cncc(-c2nc(NCc3cccs3)c3ccccc3n2)c1,?,-4%,0%,-21%,-2%[11.4 µM]
COc1ccccc1Nc1nc(N)nc(CSc2nc(C)cc(C)n2)n1,10µM*,-1%,1%,-7%,1%
CCc1nc(N2CCC(C)CC2)c2oc3ccccc3c2n1,10µM*,-10%,-9%,-14%,5%
CCOC(=O)c1c(-c2ccccc2)csc1NC(=O)c1nc(S(=O)(=O)CC)ncc1Cl,.,-39%[10.9 µM],?,?,?
Cc1ccccc1-c1nc2cc(N)ccc2o1,11%,-57%,?,?,1%
CN(Cc1ccccc1)C(=O)CN(C1CCCCC1)S(C)(=O)=O,4µM*,-9%,6%,2%,-2%
CC(=O)c1cccc(NC(=O)c2cc(-c3ccc4c(c3)OCCO4)on2)c1,.,-8%[10.9 µM],1.3µM*,2.5µM*,?
CCN1CCN(c2cc(C)c3cc(NC(=O)c4cc(OC)c(OC)c(OC)c4)ccc3n2)CC1,.,-8%[10.9 µM],-8%,-30%,3%
CC(C)n1c(=N)c(C(=O)NCCc2ccccc2)cc2c(=O)n3ccccc3nc21,10µM*,-3%,-20%,-11%,-4%
CCOc1ccc(NC(=O)c2ccccc2O)cc1,-16%,-67%,7.9µM*,7.9µM*,?
CCCCN(CCCC)S(=O)(=O)c1ccc(NC(=O)c2c(-c3ccccc3)noc2C)cc1,.,-11%[10.9 µM],9%,22%,1%
